Consider 40 compounds from PubChem BioAssay (Tox21).

Each structure is given as a SMILES string. “And” between values parts separate entries of the source, which are not always exact repeats. Identical values can stand only once. Records with an inconclusive call do not appear. Entries that show only a call come without a potency. Values without a mark were called inactive. The source made the active and inactive calls. The call rests on the fitted dose curve; in most records, active means well fitted cell-killing curve with a large enough effect in the repeat runs; inconclusive means weak or mixed curves; inactive means no such curve, though single readings can be large or run the other way.
Potency means the concentration at half of the fitted maximal effect.

This assay can be described thus: qHTS assay to identify small molecule agonists of the peroxisome proliferator-activated receptor delta (PPARd) signaling pathway - cell viability counter screen (AID 743211). Further: nearly all actives have a fitted effect of over 55% in size. Conditions: PPARd-bla HEK293H viability, CellTiter-Glo luminescence, 17 h; series mostly up to 62.6 µM; activity change, negative = cytotoxicity: at the top concentration. From the text: U.S. Tox21 Program National Center for Advancing Translational Sciences [NCATS] NIH Chemical Genomics Center [NCGC] U.S. Environmental Protection Agency [EPA] National Institutes of Environmental Health Sciences [NIEHS] National Toxicology Program [NTP] U.S. Food and Drug Administration [FDA] Tox21 Assay Overview: The peroxisome proliferator-activated receptors (PPARs) are lipid-activated transcription factors of the nuclear receptor superfamily with three distinct subtypes namely PPAR alpha, PPAR delta (PPARd) and PPAR gamma. All these subtypes heterodimerizes with Retinoid X receptor (RXR) and have different physiological functions. […] To identify the compounds that activate PPAR-delta signaling, GeneBLAzer PPAR delta UAS-bla HEK293H cell line (Invitrogen, Carlsbad, CA, USA) containing a beta-lactamase reporter gene under the control of an Upstream Activator Sequence (UAS) was used to screen the Tox21 compound library. The cytotoxicity of the Tox21 compound library against the PPARd-bla cell line was tested in parallel by measuring the cell viability using CellTiter-Glo assay (Promega, Madison, WI) in the same wells.
Tox21 Assay Protocol Summary: PPARd-bla cells were dispensed at 3000 cells/6uL/well in 1536-well black wall/clear bottom plates using a Multidrop Combi (Thermo Fisher Scientific, Waltham, MA) dispenser. After the assay plates were incubated at 37 C and 5% CO2 for 5 h, 23 nL of compounds dissolved in DMSO, positive controls or DMSO only was transferred to the assay plate by a Pintool station (Kalypsys, San Diego, CA). The assay plates were incubated at 37C for 17 h. After 1 uL of LiveBLAzerTM B/G FRET substrate was added using a Bioraptr Flying Reagent Dispenser (FRD) workstation (Beckman Coulter, Indianapolis, IN, USA), the plates were incubated at room temperature for 2 h, and fluorescence intensity was measured by an Envision plate reader (PerkinElmer, Shelton, CT). For cell viability readout that measures cytotoxicity, 3 ul/well of CellTiter-Glo reagent was added into the assay plates using a Bioraptr FRD. After 30 min incubation at room temperature, the luminescence intensity in the plates was measured using a ViewLux plate reader (PerkinElmer).
Turning to `Cc1cccc(C)c1[N+](=O)[O-]`, the “activity change, negative = cytotoxicity” value was 1.64%. Consider `COc1c2ccoc2cc2oc(=O)ccc12`, for which the Potency entry was “inactive”. As for `CC(=O)OC(C)(C)C1CC=C(C)CC1` (stereo not given), the Potency entry was “inactive”. Still for that read-out and setting: under `CCCCCCCC(=O)O` stands “inactive”. With `Cc1cc(C)c(O)c(C)c1`, the Potency result was “inactive”. On the same count and under the same terms, under `CC/C=C(\C(=O)N[C@@H]1C(=O)N2C(C(=O)OCOC(=O)C(C)(C)C)=C(COC(N)=O)CS[C@H]12)c1csc(N)n1` stands “inactive”; under `CC(=O)OCCC(C)C`, “inactive”; under `CC(=O)OCc1ccc2c(c1)OCO2`, “inactive”. With `CC(=O)OC[C@H]1O[C@@](COC(C)=O)(O[C@H]2O[C@H](COC(C)=O)[C@@H](OC(C)=O)[C@H](OC(C)=O)[C@H]2OC(C)=O)[C@@H](OC(C)=O)[C@@H]1OC(C)=O`, the Potency entry is “inactive”. On to `CC(C)=CCC/C(C)=C/C=O`, for which the Potency entry was “inactive”. Consider `O=c1n(CCCN2CCN(c3cccc(Cl)c3)CC2)nc2ccccn12`, for which the “activity change, negative = cytotoxicity” value is -6.4%.

Take `CC(C)c1ccc(C(C)C)cc1`: the Potency entry was “inactive”. Turning to `CCCCC(=O)O`, the Potency result was “inactive”. `c1cnc2c(c1)ccc1cccnc12`: the Potency was 698 nM (active) and 1.95 µM (active) and 692 nM (active). `Nc1nc(N)c2nc(-c3ccccc3)c(N)nc2n1`: the “activity change, negative = cytotoxicity” value is -19.8%. Regarding `C[n+]1ccn(CCO)c1`, the Potency entry was “inactive”. `CCCCCC(C)=O`: the Potency entry is “inactive”. Turning to `Cc1ccc(Cl)cc1`, the Potency result was “inactive”. Turning to `O=[N+]([O-])c1cc(C(F)(F)F)ccc1Cl`, the Potency result is “inactive”. With `O=Cc1ccc(CO)o1`, the Potency result was “inactive”. The same measure, in the same setting: under `CCN(CC)CCNC(=O)c1ccc(N)cc1` stands “inactive”; under `O=[N+]([O-])c1ccccc1C(F)(F)F`, “inactive”; under `OCC(CO)(CO)CO`, “inactive”.

In the case of `CC1(C)[C@@H](O[C@H]2O[C@H](C(=O)O)[C@@H](O)[C@H](O)[C@H]2O[C@@H]2O[C@H](C(=O)O)[C@@H](O)[C@H](O)[C@H]2O)CC[C@]2(C)[C@H]3C(=O)C=C4[C@@H]5C[C@@](C)(C(=O)O)CC[C@]5(C)CC[C@@]4(C)[C@]3(C)CC[C@@H]12`, the Potency entry was “inactive”. On the same count and under the same terms, for `Nc1cccc(C(F)(F)F)c1` the value was “inactive”; for `O=C1O[C@H]([C@H](O)CO)C(O)=C1O`, “inactive”; for `N[C@@H](Cc1cc(I)c(Oc2ccc(O)c(I)c2)c(I)c1)C(=O)O`, “inactive”. Regarding `OC1CCCCC1`, the Potency result is “inactive”. For the compound `COc1ccc([C@@H]2CC(=O)c3c(O)cc(O[C@@H]4O[C@H](CO[C@@H]5O[C@@H](C)[C@H](O)[C@@H](O)[C@H]5O)[C@@H](O)[C@H](O)[C@H]4O)cc3O2)cc1OC`, the “activity change, negative = cytotoxicity” value is -0.895%. In the case of `CCCOCC(C)O` (stereo not given), the Potency entry is “inactive”. For the compound `O=C(O)Cc1c[nH]c2ccccc12`, the Potency entry was “inactive”. As to `O=C(Cl)c1ccc(C(=O)Cl)cc1`, the Potency entry is “inactive”. The same measure, in the same setting: under `CC(C=O)Cc1ccc(C(C)(C)C)cc1` (stereo not given) stands “inactive”; under `Cc1ccccc1C=O`, “inactive”. As to `C[Si](C)(C)N[Si](C)(C)C`, the Potency entry was “inactive”. `COC(=O)/C=C\C(=O)OC`: the Potency result is “inactive”. For `Cc1cc(C)cc(O)c1`, the Potency entry was “inactive”. As to `CCOC(=O)CC(=O)OCC`, the Potency result is “inactive”.

Turning to `COc1ccc2cc3[n+](cc2c1OC)CCc1cc2c(cc1-3)OCO2`, the “activity change, negative = cytotoxicity” value was -15.7%. In the case of `O=C1CCCCCCCCCCC1`, the Potency result was “inactive”.
